Experimental data as given in PubChem BioAssay.
The source made the active and inactive calls.

Tests used:
[1] = A549 cell viability effects, profiling panel, calcein-AM fluorescence, 48 h, basal (AID 1162); conditions: higher = more signal
[2] = adipocyte viability effects, profiling panel, cell-based, 3T3-L1 adipocytes, calcein-AM fluorescence, 48 h, basal (AID 1163); conditions: 3T3-L1 adipocytes viability, higher = more signal
[3] = HepG2 cell viability effects, profiling panel, calcein-AM fluorescence, 48 h, basal (AID 1164); conditions: higher = more signal
[4] = MM1S cell viability effects, profiling panel, calcein-AM fluorescence, 48 h, basal (AID 1165); conditions: higher = more signal;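 also: viability of MM1S multiple myeloma cells under basal unstimulated conditions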
[5] = basal RPMI8226 viability, no added stimulus, profiling panel, cell-based, calcein-AM fluorescence, 48 h, PK04 Diversity Set (AID 1166); conditions: RPMI8226 myeloma viability, higher = more signal;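 also: cells grown under basal conditions without added stimulus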
[6] = basal HepG2 mitochondrial membrane potential changes, profiling panel, cell-based, JC-1 fluorescence, 24 h, 100 nL compound (AID 1167); conditions: higher = more signal
[7] = basal 3T3-L1 adipocyte mitochondrial potential changes, profiling panel, cell-based, JC-1 fluorescence, 3T3-L1 adipocytes, 24 h, 100 nL compound (AID 1168); conditions: JC-1 mitochondrial fluorescence, higher = more signal, called active from +8 up or from −8 down
[8] = basal RPMI8226 mitochondrial membrane potential changes, profiling panel, cell-based, JC-1 fluorescence, 24 h, 100 nL compound (AID 1169); conditions: RPMI8226 myeloma, JC-1 mitochondrial potential fluorescence, higher = more signal
[9] = basal MM1S mitochondrial membrane potential changes, profiling panel, cell-based, JC-1 fluorescence, 24 h, 100 nL compound (AID 1170); conditions: higher = more signal
[10] = A549 lung cancer cell viability effects, profiling panel, resazurin fluorescence, 24 h, PK04 Diversity Set (AID 1171); conditions: higher = more signal, called active from +8 up or from −8 down
Also: test concentration not given here.

| Structure (SMILES) | z-score [1] | z-score [2] | z-score [3] | z-score [4] | z-score [5] | z-score [6] | z-score [7] | z-score [8] | z-score [9] | z-score [10] |
| --- | --- | --- | --- | --- | --- | --- | --- | --- | --- | --- |
| CCCC[C@@H](O)C1=C(C)C[C@H]2C(=O)N(Cc3ccccc3)C(=O)[C@H]2[C@H]1CO | 0.35 | 0.356 | -0.0592 | -0.0699 | 1.09 | 0.579 | 0.164 (inactive) | -0.0812 | -0.785 | 0.453 (inactive) |
| CN1C(=O)C2C=CC(C(O)C(c3ccccc3)c3ccccc3)N(NC(=O)OC(C)(C)C)C2C1=O (stereo not given) | -1.23 | -0.4 | -0.698 | -2.47 | -1.61 | -1.46 | -0.378 (inactive) | -0.654 | 0.455 | 0.383 (inactive) |
| Cc1ccc(S[C@]2(C(=O)O)CC(=O)N(Cc3ccccc3)[C@@H]2c2ccc(CO)cc2I)cc1 | 0.282 | 0.181 | 0.0583 | -2.82 | -2.03 | -0.862 | -0.486 (inactive) | -0.551 | -0.967 | 0.682 (inactive) |
| C=CCOC(=O)[C@H]1[C@@H]2C(=O)O[C@@H](c3ccccc3)[C@@H](c3ccccc3)N2[C@@H](c2ccc(OCCOC(=O)[C@H]3C[C@H]4C(=O)N5CCC[C@H]5C(=O)N4[C@H]3c3cccc(OCCO)c3)cc2)[C@]12C(=O)Nc1ccc(I)cc12 | -0.0113 | 0.199 | 0.144 | 0.817 | -0.452 | -0.0589 | -0.518 (inactive) | -0.855 | -0.122 | 0.9 (inactive) |
| COCCCNC(=O)[C@@]1(C)c2ccccc2C(=O)N(Cc2ccc(OC(F)(F)F)cc2)[C@H]1c1ccc(CO)cc1 | 0.144 | -0.471 | 1.22 | -0.0013 | 0.125 | 2.4 | 0.582 (inactive) | -0.68 | -1.06 | -0.903 (inactive) |
| COC(=O)[C@@]1(Cc2ccc(F)cc2)[C@H]2c3cc(C(=O)N(C)C)n(Cc4ccc(OC)c(OC)c4)c3C[C@H]2CN1C(=O)c1ccccc1 | -0.74 | 0.272 | -1.36 | -1.13 | -2.04 | 0.594 | -0.512 (inactive) | 0.0709 | -0.7 | -0.507 (inactive) |
| CO[C@@H]1COC(=O)[C@H](C)NC(=O)[C@@H](C)COC(=O)CCC[C@H]1C | -0.0857 | -0.459 | -0.735 | -0.3 | -1.38 | -0.85 | -0.788 (inactive) | 0.706 | -0.626 | -0.0213 (inactive) |
| C=CC[C@@H]1C=C[C@H](ON=Cc2ccc(C(=O)N3[C@H](c4ccc(C)cc4)[C@@H](C)CC[C@H]3C(=O)OC)cc2)[C@@H](CO)O1 | 0.319 | -0.361 | -0.431 | -0.581 | -1.4 | -1.67 | -0.0052 (inactive) | 0.634 | -0.434 | -0.299 (inactive) |
| CCOC(=O)NN=C1C[C@@H](O)[C@@H](O)[C@@H]2[C@@H]3C(=O)N(C(C)(C)C)C(=O)[C@@H]3CC[C@@H]12 | -0.571 | -0.0947 | -0.394 | 0.0284 | -0.0464 | -0.79 | -0.911 (inactive) | 0.329 | 0.243 | -0.452 (inactive) |
| CC(=O)OC[C@H]1O[C@@H](ON=C(C)CCN2CCc3nc(-c4ccccc4)c(-c4ccccc4)cc3C2)[C@H](OC(C)=O)[C@@H](OC(C)=O)[C@@H]1OC(C)=O | -0.21 | 0.565 | 0.69 | -0.0213 | -0.162 | 1.11 | -1.19 (inactive) | -0.522 | 0.231 | -0.282 (inactive) |
| O=C1[C@H]2[C@H]3[C@H](O)[C@H](O)CC(=NO[C@@H]4O[C@H](CO)[C@@H](O)[C@H](O)[C@H]4O)[C@H]3CC[C@H]2C(=O)N1Cc1ccccc1 | -0.0916 | -0.0474 | -0.571 | 0.713 | -0.716 | 0.616 | -0.0221 (inactive) | 0.42 | -0.755 | 0.623 (inactive) |
| COC(=O)[C@H]1COC(c2ccc(OCCCO)cc2)=N1 | -0.283 | 0.568 | -0.344 | 0.0072 | -0.231 | -0.371 | 0.203 (inactive) | -0.16 | 1.23 | 0.0759 (inactive) |
| C=CC[C@@H]1C=C[C@H](ON=C[C@@H](OC)[C@H](C)C=CCC(=O)OC)[C@@H](CO)O1 | 0.812 | -0.933 | 0.623 | 0.486 | -0.939 | -0.0676 | -0.862 (inactive) | 0.461 | -0.448 | -0.498 (inactive) |
| CC(CCN1CCc2nc(-c3ccccc3)c(-c3ccccc3)cc2C1)=NO[C@H](C)c1cn([C@@H]2COC[C@H]2O)nn1 | 1.9 | 0.183 | 1.2 | 0.259 | -0.283 | 1.34 | -0.673 (inactive) | -0.291 | -0.381 | -0.579 (inactive) |
| CO[C@H]1COC(=O)[C@@H]2CCCN2C(=O)CC=C[C@@H](C)[C@H](OC)COC(=O)CC=C[C@@H]1C | 0.346 | 1.04 | 1.01 | 0.292 | 0.84 | 1.23 | 0.252 (inactive) | -1.13 | 1.16 | 0.287 (inactive) |
| CC(C)C[C@@H]1NC(=O)[C@H]2C[C@@H](C(=O)NCCCCCCN(C)C)[C@@H](c3cccc(OCCO)c3)N2C1=O | -1.26 | 0.88 | -0.278 | 0.303 | 0.651 | -1.09 | -0.481 (inactive) | -0.0673 | -0.0169 | -0.21 (inactive) |
| CCOC(=O)C1=CCC(c2cc3ccccc3[nH]2)NC1 (stereo not given) | -0.35 | -0.709 | 1.08 | 1.13 | 0.255 | 0.4 | 1.17 (inactive) | -0.0143 | -1.26 | -0.412 (inactive) |
| CC(C)CN1CCc2nc(-c3ccccc3)c3c(c2CC1)CO[C@@H](C)C3 | 0.277 | 0.493 | -0.0216 | -2.48 | -1.32 | 0.93 | 0.163 (inactive) | 0.0637 | 0.75 | 0.569 (inactive) |
| COC(=O)[C@@H]1CCCN1C(=O)[C@@H](C)CO | 0.0364 | 0.512 | -0.52 | -2.77 | -0.57 | -0.952 | 0.514 (inactive) | -0.157 | -1.32 | -1.14 (inactive) |
| C=CC[C@@H]1C=C[C@H](ON=C(C)CCN2CCc3nc(CC)c(CC)cc3C2)[C@@H](CO)O1 | 1.36 | 1.06 | -1.47 | -0.727 | 0.121 | 3.09 | -1.31 (inactive) | 0.0868 | -0.587 | 0.097 (inactive) |
| CC(CCC(=O)OC[C@H]1O[C@H](C#Cc2ccccc2)C=C[C@@H]1Oc1ccc(C)cc1)=NO[C@@H](C)c1cn([C@H](CO)Cc2ccccc2)nn1 | -0.487 | 0.725 | -0.982 | -0.622 | -2.17 | 0.453 | -0.346 (inactive) | 0.496 | -0.0262 | 0.555 (inactive) |
| CC(CCN1CCCCc2nc(C)c(C)cc21)=NOC(C)CN1CCCc2nc(C)c(C)cc21 (stereo not given) | -0.587 | -0.315 | -0.253 | -2.66 | -0.681 | 0.346 | -1.7 (inactive) | 0.133 | -0.269 | 0.37 (inactive) |
| CCOC(=O)[C@H](Cc1ccccc1)NC(=O)CCC1CC(OC(=O)NCc2ccc3c(c2)OCO3)CC2(CCCC(COC(=O)NCC3CCCCC3)O2)O1 (stereo not given in full) | 0.0417 | -0.0963 | -0.264 | -2.06 | -2.09 | 1.84 | -0.0648 (inactive) | -0.00903 | -0.306 | 1.02 (inactive) |
| Cc1ccc(S[C@]2(C(=O)NCC(F)(F)F)CC(=O)N(Cc3ccccc3Cl)[C@@H]2c2ccc(CO)cc2I)cc1 | -1.08 | -0.798 | 0.995 | -2.24 | -2.67 | 0.627 | -0.541 (inactive) | -0.566 | -1.18 | 0.318 (inactive) |
| CC(C)CON=C1[C@H]2CCn3c(=O)n(-c4ccccc4)c(=O)n3[C@H]2[C@H](O)[C@@H]2O[C@H]12 | -0.464 | 0.322 | 0.332 | 0.456 | -1.2 | -0.174 | -0.0969 (inactive) | -0.385 | -0.209 | -0.829 (inactive) |
| O=C(CS)NCCCCCNC(=O)[C@H]1C[C@H]2C(=O)N3CCC[C@H]3C(=O)N2[C@H]1c1cccc(OCCO)c1 | 0.631 | -0.367 | 0.432 | -0.0388 | -0.198 | 2.21 | 0.0249 (inactive) | -0.736 | -0.419 | 0.477 (inactive) |
| CCOC(=O)CCN1C(=O)[C@H]2[C@H]3[C@H](O)[C@H](O)CC(=NOC[C@@H](O)COCc4ccco4)[C@H]3CC[C@H]2C1=O | -1.43 | 0.8 | -0.524 | -2.09 | -2.29 | -0.803 | -0.433 (inactive) | -0.126 | -0.612 | -0.383 (inactive) |
| CC(C)OC(=O)C=C1C[C@@H](c2ccc(C#N)cc2)O[C@@H](c2ccc(C#N)cc2)O1 | -0.301 | 0.538 | -0.0099 | -2.29 | -0.69 | -1.06 | -0.195 (inactive) | -0.462 | -2.22 | 0.199 (inactive) |
| C[C@@H](c1ccccc1)N1C(=O)[C@H]2[C@H]3[C@H](O)C=CC(=O)[C@@H]3CC[C@H]2C1=O | -0.0257 | 0.0344 | 0.628 | -0.438 | -0.136 | 0.457 | 0.715 (inactive) | 0.04 | 0.711 | 0.165 (inactive) |
